These results are taken from PubChem BioAssay (NCATS).

The nature of assay [1]: qHTS assay for measurement of the activity of small molecule inhibitors on Zika virus induced Caspase-3 activity in human astrocytoma cells (AID 1224859).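 Also: plate controls were ZIKV-infected untreated cells for no effect and uninfected cells for full effect.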 The note with it: SNB-19 ZIKV-induced caspase-3/7, luminescence, 6 h; series mostly up to 45.7 µM. The procedure, abridged: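 Luminescence read-out (Caspase-Glo 3/7, 30 min RT) of caspase activity in SNB-19 cells infected 6 h with ZIKV, 2 FFU/cell, after 1 h compound pretreatment; % inhibition from induction normalised to uninfected (0%) and infected (100%) wells.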
Background: Quantitative high-throughput screening tests each substance at several concentrations.

Assay [2] can be described thus: Natriuretic polypeptide receptor (hNpr1) antagonism - Pilot counterscreen GloSensor control cell line (AID 1347045; calls by dose curve; also: % is scaled to controls: 0 for no effect and ±100 for the full control effect). The conditions noted are these: HEK293 cGMP GloSensor cells, SNP-stimulated luminescence, 20 min; series mostly up to 38.3 µM. The procedure, abridged:
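This counterscreen uses HEK293 cells expressing the GIP/pGS-40F cGMP biosensor. Compound-treated cells are challenged with 50 uM sodium nitroprusside, and the luciferase signal is compared before and after stimulation.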
On the technique in general: The purpose of a counterscreen is to sort out artefacts and off-target activity.

Assay [3] deals with Atrial natriuretic peptide receptor 1 (Homo sapiens) (UniProt P16066). Put plainly: Natriuretic polypeptide receptor (hNpr1) antagonism - Pilot screen (AID 1347049; calls by dose curve;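 also: agonist-evoked cGMP luminescence read 20 min after hNppA addition; % is scaled to controls: 0 for no effect and ±100 for the full control effect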). The conditions noted are these: hNpr1 cells, antagonist mode cGMP read-out; series mostly up to 57.5 µM. The procedure, abridged:
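Readout is cGMP-driven firefly luciferase luminescence in HEK293 cells carrying hNpr1 and a PDE5-domain GloSensor, read before and 20 min after 0.1 nM hNppA stimulation. Cells had 2% substrate reagent for 2 h and test compound for 30 min.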

Assay [4] concerns the target Atrial natriuretic peptide receptor 2 (Homo sapiens) (UniProt P20594). Put plainly: Natriuretic polypeptide receptor (hNpr2) antagonism - Pilot subtype selectivity assay (AID 1347050; calls by dose curve; also: % is scaled to controls: 0 for no effect and ±100 for the full control effect). The note with it: NPR2-expressing cells, cGMP antagonist-mode read-out; series mostly up to 38.3 µM. The procedure, abridged: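 Pilot selectivity screen against hNpr2: HEK293 cGMP-sensor cells are treated with LOPAC1280 compounds, then with hNppC peptide at 1 nM final. The cGMP-driven luminescence change over 20 min at room temperature is the read-out.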

Assay [5] can be described thus: NS1 protein of Zika virus - qHTS assay to identify small molecule inhibitors in human HEK 293 cells (AID 1347053).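 Also: plate controls were infected untreated cells for no effect and uninfected cells for full effect; nearly all actives have a fitted effect of over 55% in size.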 The note with it: HEK293 ZIKV MR766 infection, NS1 TR-FRET, 24 h; series mostly up to 46.1 µM. Summed up: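 HEK 293 cells, seeded 20 h at 37 C, were pretreated with compound 1 h, then infected with ZIKV MR766 (MOI = 0.5) for 24 h. NS1 was read by TR-FRET with two anti-NS1 antibodies, normalized to uninfected and infected wells.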

Assay [6] can be described thus: qHTS Assay for Identifying Gametocytocidal Compounds (AID 743244). Also: potency is read from the fitted curve at half-maximal effect.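 As to max response: % is scaled to controls: 0 for no effect and ±100 for the full control effect; actives lower the fluorescent signal which means gametocytes are killed.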 The note with it: P. falciparum 3D7 stage III-V gametocytes, alamarBlue, 72 h; max response: hits give low values. The procedure, abridged: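 P. falciparum 3D7 stage III–V gametocytes (20,000 cells/well) were exposed to compounds for 72 h at 37 °C, 5% CO2. AlamarBlue was then added for 24 h; decreased resorufin fluorescence (Ex 525/Em 598 nm) indicated loss of viability.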

Assay [7] can be described thus: qHTS assay to identify small molecule inhibitors of chordoma cells - UCH-1 (AID 1259355). Also: % is scaled to controls: 0 for no effect and ±100 for the full control effect; nearly all actives have a fitted effect of over 55% in size. The conditions noted are these: UCH-1 chordoma viability, CellTiter-Glo, 48 h, combination; series mostly up to 46.1 µM. Summed up: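 Seed 800 cells per well; incubate overnight at 37 C, 5% CO2. Add test compounds (15 concentrations), then the auranofin–topoisomerase-agent combination. Incubate 48hr, add CellTiter-Glo, wait 30min, read luminescence.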

Assay [8] in a line: qHTS assay to identify small molecule inhibitors of chordoma cells - UCH-2 (AID 1259356). Also: % is scaled to controls: 0 for no effect and ±100 for the full control effect. The conditions noted are these: UCH-2 chordoma viability, CellTiter-Glo ATP luminescence, 48 h; series mostly up to 46.1 µM.
Assay [9] can be described thus: P-glycoprotein substrates identified in KB-8-5-11 adenocarcinoma cell line, qHTS therapeutic library screen (AID 1346987). Also: nearly all actives have a fitted effect of over 65% in size. Also: potency is read from the fitted curve at half-maximal effect. The conditions noted are these: KB-8-5-11 (P-gp overexpressing) viability, CellTiter-Glo, 72 h; series mostly up to 44.5 µM. Summed up:
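P-gp-mediated resistance screen: KB-8-5-11 cells treated 72 h with compounds in dose-response. CellTiter-Glo viability.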

Values without a mark were called inactive. Records with an inconclusive call do not appear. Calls of active or inactive are those of the source. Unless noted, calls follow the shape of the dose curve; as a rule, active = well fitted curve in the direction sought with a large enough effect; inconclusive = small, poorly fitted or top-dose-only effect, or another doubt; inactive = no such curve, though single readings can be large; an effect the other way counts as inactive or inconclusive.

Atrial natriuretic peptide receptor 2 (Homo sapiens), sequence (P20594 whole entry, looked up): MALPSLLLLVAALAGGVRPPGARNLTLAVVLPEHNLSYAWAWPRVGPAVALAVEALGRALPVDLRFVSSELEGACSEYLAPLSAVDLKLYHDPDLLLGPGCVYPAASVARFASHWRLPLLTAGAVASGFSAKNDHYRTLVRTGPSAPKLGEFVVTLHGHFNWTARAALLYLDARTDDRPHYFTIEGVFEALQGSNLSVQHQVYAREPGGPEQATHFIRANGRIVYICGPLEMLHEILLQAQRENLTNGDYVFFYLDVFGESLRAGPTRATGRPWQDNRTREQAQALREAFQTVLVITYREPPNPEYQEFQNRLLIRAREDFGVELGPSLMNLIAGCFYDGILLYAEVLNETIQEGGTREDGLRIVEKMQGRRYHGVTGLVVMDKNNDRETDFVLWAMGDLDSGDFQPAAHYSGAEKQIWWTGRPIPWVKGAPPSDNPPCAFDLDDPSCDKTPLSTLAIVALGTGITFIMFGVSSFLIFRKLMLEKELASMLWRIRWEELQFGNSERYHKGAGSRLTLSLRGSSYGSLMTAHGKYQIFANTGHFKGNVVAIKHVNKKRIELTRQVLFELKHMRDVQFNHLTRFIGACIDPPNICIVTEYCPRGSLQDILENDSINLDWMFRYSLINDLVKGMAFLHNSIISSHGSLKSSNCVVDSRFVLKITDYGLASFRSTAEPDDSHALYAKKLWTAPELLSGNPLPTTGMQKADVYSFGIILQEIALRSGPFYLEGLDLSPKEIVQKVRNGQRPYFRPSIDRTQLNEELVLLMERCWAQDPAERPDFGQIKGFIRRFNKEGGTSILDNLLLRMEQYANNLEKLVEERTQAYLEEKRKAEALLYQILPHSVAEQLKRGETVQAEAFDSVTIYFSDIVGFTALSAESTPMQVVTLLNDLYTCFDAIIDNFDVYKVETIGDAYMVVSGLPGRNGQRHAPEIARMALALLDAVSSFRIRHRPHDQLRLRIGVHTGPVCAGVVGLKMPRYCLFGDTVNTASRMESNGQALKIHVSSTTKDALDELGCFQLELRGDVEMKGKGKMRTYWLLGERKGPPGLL
Atrial natriuretic peptide receptor 1 (Homo sapiens), sequence (P16066 whole entry, looked up): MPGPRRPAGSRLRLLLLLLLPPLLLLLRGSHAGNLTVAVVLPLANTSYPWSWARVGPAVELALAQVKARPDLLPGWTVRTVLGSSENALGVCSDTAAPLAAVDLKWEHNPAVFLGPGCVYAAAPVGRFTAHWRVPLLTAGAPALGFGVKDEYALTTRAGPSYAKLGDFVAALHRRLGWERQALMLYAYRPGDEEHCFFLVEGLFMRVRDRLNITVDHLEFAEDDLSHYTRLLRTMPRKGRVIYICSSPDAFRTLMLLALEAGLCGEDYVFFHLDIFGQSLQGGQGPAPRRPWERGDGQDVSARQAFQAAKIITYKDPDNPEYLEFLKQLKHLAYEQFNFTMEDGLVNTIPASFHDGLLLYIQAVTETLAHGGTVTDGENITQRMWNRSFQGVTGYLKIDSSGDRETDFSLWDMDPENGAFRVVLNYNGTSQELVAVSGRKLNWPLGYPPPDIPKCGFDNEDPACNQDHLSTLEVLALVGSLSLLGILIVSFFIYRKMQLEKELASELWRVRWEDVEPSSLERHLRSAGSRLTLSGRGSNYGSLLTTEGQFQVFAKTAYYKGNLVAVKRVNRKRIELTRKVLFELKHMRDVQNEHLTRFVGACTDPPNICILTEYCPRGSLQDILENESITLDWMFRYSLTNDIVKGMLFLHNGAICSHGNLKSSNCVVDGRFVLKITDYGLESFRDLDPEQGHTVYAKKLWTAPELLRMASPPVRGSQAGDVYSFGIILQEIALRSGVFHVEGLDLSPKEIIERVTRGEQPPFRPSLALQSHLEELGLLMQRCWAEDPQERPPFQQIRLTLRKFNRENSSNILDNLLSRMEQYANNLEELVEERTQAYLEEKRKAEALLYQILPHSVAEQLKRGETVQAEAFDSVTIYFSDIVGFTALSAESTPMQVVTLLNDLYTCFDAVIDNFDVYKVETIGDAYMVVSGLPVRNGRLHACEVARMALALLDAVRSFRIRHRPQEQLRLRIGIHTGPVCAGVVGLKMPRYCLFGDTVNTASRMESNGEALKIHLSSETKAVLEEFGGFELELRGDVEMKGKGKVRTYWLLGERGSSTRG

For `CC(=O)OCC1=C(C(=O)O)N2C(=O)[C@@H](NC(=O)CCC[C@@H](N)C(=O)O)[C@H]2SC1`, the compound was called inactive in [1] and in assay [5]. In addition, the Potency entry in assay [2], in [3] and in [4] was “inactive” throughout.
Regarding `CCCn1c(C)c(C(=O)c2ccc3ccccc3c2)c2ccccc21`, the max response in assay [6] was 6.14%. Further, the result in assay [1] was inactive. The Potency result in assay [2], in assay [3] and in assay [4] was “inactive” each time.
As for `C=CCN1CCc2cccc3c2[C@H]1Cc1ccc(O)c(O)c1-3`, the Potency in [6] is 1.12 µM (active). In [1], the compound was classed as inactive. The Potency entry in assay [3] and in assay [4] was “inactive” each time.
Consider `C=CCN1CC[C@]23c4c5ccc(O)c4O[C@@H]2/C(=N/N=C2\CC[C@@]4(O)C6Cc7ccc(O)c8c7[C@@]4(CCN6CC=C)[C@@H]2O8)CC[C@@]3(O)C1C5`, for which the Potency in assay [6] was 1 µM (active). Also, the outcome in assay [1] was inactive. Further, the Potency entry in [2] and in assay [3] was “inactive” each time.
For the compound `C=CCN1CC[C@]23c4c5ccc(O)c4O[C@H]2/C(=N/NC(=O)c2ccccc2)CC[C@@]3(O)[C@H]1C5`, the max response in [6] is 8.77%. Besides, the outcome in assay [1] was inactive. For the same compound, the Potency entry in assay [2], in assay [3] and in assay [4] was “inactive” throughout.
Turning to `C[Se]C[C@H](N)C(=O)O`, in assay [6], the max response was -6.02%. Besides, in assay [1], the call was inactive. The Potency result in assay [2], in [3] and in assay [4] was “inactive” each time.
On to `COc1cc(CC(C)N)c(OC)cc1I` (stereo not drawn), for which the max response in assay [6] was 3.52%. In addition, the call in assay [1] was inactive. Besides, the Potency result in assay [2] and in assay [4] was “inactive” in each case.
Turning to `C[C@@H]1O[C@H](C[N+](C)(C)C)CS1`, in [6], the max response was 20.1%. Also, the result in [1] was inactive. In addition, the Potency result in assay [2], in assay [3] and in assay [4] was “inactive” throughout.
For `COc1ccc(CNC(=O)/C=C/c2ccc3[nH]cc(CCN(C)C)c3c2)cc1`, the max response in [6] is -2.88%. Further, the outcome in assay [1] and in assay [5] was inactive. For the same compound, the Potency entry in assay [2], in assay [3] and in assay [4] was “inactive” throughout.
Take `CC(Cc1ccc(OCC(=O)O)cc1)NCC(O)c1cccc(Cl)c1` (stereo not drawn): the max response in assay [6] was 16.8%. For the same compound, the outcome in [1] and in assay [5] was inactive. Further, the Potency entry in assay [2], in [3] and in assay [4] was “inactive” throughout.
On to `CC(C)(O)[C@@H]1C2OC(=O)[C@@H]1[C@]1(O)C[C@H]3O[C@]34C(=O)O[C@H]2[C@]14C` (tested in a mixture with another compound), for which the max response in [6] is 18.2%. Also, the outcome in [1] and in assay [5] was inactive. The Potency entry in [2], in [3] and in [4] was “inactive” throughout.
Regarding `N[C@@H](Cn1ccc(=O)[nH]c1=O)C(=O)O`, the max response in [6] is 15.1%. Further, the compound was classed as inactive in assay [1]. Moreover, the Potency entry in [2], in assay [3] and in assay [4] was “inactive” each time.
Consider `O=C(C[C@@H]1NCCC[C@H]1O)Cn1cnc2cc(Br)c(Cl)cc2c1=O`, for which the Potency entry in assay [7], in [8] and in [9] was “inactive” in each case.
As for `CCN(CC)CCO[C@H]1CC[C@@]2(C)C(=CC[C@@H]3[C@@H]2CC[C@]2(C)C(=O)CC[C@@H]32)C1`, the Potency entry in assay [7] and in assay [8] was “inactive” throughout.
With `C[C@H]1CC[C@]2(NC1)O[C@H]1C[C@H]3[C@@H]4CC[C@H]5C[C@@H](O)CC[C@]5(C)[C@H]4CC[C@]3(C)[C@H]1[C@@H]2C`, the Potency result in assay [7], in [8] and in assay [9] was “inactive” throughout.
Turning to `CN1[C@H]2CC[C@@H]1[C@@H](C(=O)O)[C@@H](OC(=O)c1ccccc1)C2`, the Potency result in [7], in assay [8] and in [9] was “inactive” throughout.
Take `CC1CCC(C(C)C)C(OC(=O)c2ccccc2N)C1` (stereo not drawn): the max response in [6] is 9.28%. Further, the Potency result in assay [7], in [8] and in [9] was “inactive” each time.
For `CN1c2ccccc2C(NCCCCCCC(=O)O)c2ccc(Cl)cc2S1(=O)=O` (stereo not drawn), the Potency entry in assay [7], in assay [8] and in assay [9] was “inactive” in each case.
In the case of `O=S(=O)(O)c1cc(O)ccc1O`, in assay [6], the max response was 6.77%. Besides, the Potency entry in [7], in assay [8] and in assay [9] was “inactive” each time.
Take `OC[C@@H](O)[C@H]1O[C@@H]2O[C@H](C(Cl)(Cl)Cl)O[C@@H]2[C@H]1O`: the Potency result in assay [7], in [8] and in [9] was “inactive” in each case.
With `C[C@]12CC[C@H]3[C@@H](CCC4=C(Cl)C(=O)CC[C@@]43C)[C@@H]1CC[C@@H]2O`, the Potency result in assay [7] and in [8] was “inactive” each time. For the same compound, the Potency in assay [9] was 13 µM (active).
For `CC(=O)OO`, the max response in [6] was -9.86%. Also, the Potency result in assay [7], in assay [8] and in assay [9] was “inactive” in each case.
As for `C=C[C@H]1CN2CC[C@H]1C[C@H]2[C@H](OC(=O)OCC)c1ccnc2ccc(OC)cc12`, the Potency result in [7] and in [8] was “inactive” throughout.
As to `CCN(CC)C(=O)N[C@H]1C[C@@H]2c3cccc4[nH]cc(c34)C[C@H]2N(C)C1`, the Potency result in [7] and in [8] was “inactive” each time.
Regarding `Clc1ccc(C(Cn2ccnc2)OCc2csc3c(Cl)cccc23)c(Cl)c1` (stereo not drawn), the Potency result in [7] and in [8] was “inactive” each time.
Consider `[S]=[Sb](=[S])[S][Sb](=[S])=[S]`, for which the Potency result in assay [7], in assay [8] and in [9] was “inactive” throughout.
For `Cc1ccccc1-n1c(C)nc2ccccc2c1=O`, the Potency entry in [7], in assay [8] and in assay [9] was “inactive” throughout.
Consider `C[C@@H]([C@H](O)c1ccccc1)N(C)C`, for which the Potency entry in assay [7], in assay [8] and in assay [9] was “inactive” each time.
Regarding `O=C1CCCCC1CN1CCCCC1` (stereo not drawn), the Potency result in assay [7], in [8] and in [9] was “inactive” throughout.
On to `CC(=O)O[C@H]1CC[C@H]2[C@@H]3CCC4=CC(=O)CCC4=C3C=C[C@]12C`, for which the max response in assay [6] is 5.16%. For the same compound, the Potency entry in assay [7] and in assay [8] was “inactive” throughout. Moreover, in [9], the Potency is 7.31 µM (active).
For `N#CC1(N2CCCCC2)CCCCC1`, the Potency result in assay [7], in assay [8] and in assay [9] was “inactive” each time.
Take `F/C(COc1ccc2c(c1)[nH]c1ccccc12)=C1/CN2CCC1CC2`: the Potency entry in assay [7], in assay [8] and in [9] was “inactive” throughout.
As to `CN[C@H]1C[C@@H](N)[C@H](O)[C@@H](O[C@@H]2O[C@H](CO)[C@H](O)[C@@H]3OC4(O[C@H]23)O[C@H](C(N)CO)[C@H](O)[C@H](O)[C@H]4O)[C@@H]1O` (stereo partly drawn), the Potency result in assay [7], in assay [8] and in assay [9] was “inactive” each time.
